An excerpt weighted towards active compounds, which were near 19% of everything screened.
TDP1 block: inhibitors of human tyrosyl-DNA phosphodiesterase TDP1; Q9NUW8; recombinant TDP1, AlphaScreen DNA substrate cleavage; Potency, µM (highest dose often 130 µM), for the others: top-dose activity change, negative = inhibition, most hits filed as inhibitors; 350,000 compounds, 0.28% hits; AID 485290; note: nearly all actives have a fitted effect of over 40% in size
Target sequence (Q9NUW8 whole entry, looked up): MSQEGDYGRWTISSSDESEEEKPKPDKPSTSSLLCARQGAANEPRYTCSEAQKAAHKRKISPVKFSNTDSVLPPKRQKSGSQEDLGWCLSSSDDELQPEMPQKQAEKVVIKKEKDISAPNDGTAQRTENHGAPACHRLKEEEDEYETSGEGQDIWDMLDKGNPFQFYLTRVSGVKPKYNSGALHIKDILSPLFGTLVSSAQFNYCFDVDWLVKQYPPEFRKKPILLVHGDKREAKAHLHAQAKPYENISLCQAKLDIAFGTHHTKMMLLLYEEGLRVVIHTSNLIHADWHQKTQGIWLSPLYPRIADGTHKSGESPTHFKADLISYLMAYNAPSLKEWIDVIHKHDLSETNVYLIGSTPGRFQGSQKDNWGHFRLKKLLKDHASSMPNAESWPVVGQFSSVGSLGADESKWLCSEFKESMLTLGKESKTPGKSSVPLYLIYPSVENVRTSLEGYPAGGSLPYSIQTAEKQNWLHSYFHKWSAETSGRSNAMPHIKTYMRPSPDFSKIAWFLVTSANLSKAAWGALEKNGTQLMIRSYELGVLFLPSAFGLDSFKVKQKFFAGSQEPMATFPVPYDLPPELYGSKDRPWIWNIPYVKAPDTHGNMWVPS
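E. coli-derived human Tdp1, 1 nM final. Cpd preinc 15 min RT; substrate 15 nM final, 5 min RT; AS bead mix 10 ug/ml final, 10 min RT. Signal loss = tyrosine-FITC cleavage. No-enzyme wells = max signal.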
DT40 TDP1 no CPT: qHTS for Inhibitors of human tyrosyl-DNA phosphodiesterase 1 (TDP1): qHTS in cells in absence of CPT; DT40 Tdp1-/- hTDP1 cells, no CPT, ATP luminescence, 48 h; Potency, µM (top dose mostly 46.2 µM), for the others: top-dose activity change, negative = growth inhibition, most hits filed as inhibitors; 420,000 compounds, 15% hits; AID 686978, 2013; note: nearly all actives have a fitted effect of over 55% in size
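Chicken DT40 Tdp1-/- cells stably complemented with human TDP1 were seeded at 400 cells/well with DMSO in place of 20 nM camptothecin. After compound pinning, cells grew at least 48 hr at 37 °C; viability read by CellTiter-Glo luminescence.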
TDP1 cell CPT: DT40-hTDP1 cell growth loss with CPT; chicken DT40 Tdp1-/-;hTDP1 cells + 20 nM CPT, ATP luminescence, 48 h; Potency, µM (highest dose often 46.2 µM), without a hit: at the highest dose activity change, negative = growth inhibition, actives largely listed as inhibitors; 420,000 compounds, 12% hits; AID 686979; note: nearly all actives have a fitted effect of over 55% in size
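Chicken DT40 Tdp1-/- cells complemented with human TDP1, 400 cells/well, exposed to compounds plus 20 nM camptothecin for at least 48 h at 37 C; viability read as ATP content by CellTiter-Glo luminescence.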
Gal4-VP16 FLuc: counter-screen for ROR gamma inhibitors: Gal4-VP16 reporter | AID 2546 | Potency, µM (doses to about 53.6 µM), for the others: at the top dose activity, negative = inhibition, hits mostly inhibitors | 310,000 compounds, 3.5% hits | Drosophila S2 Gal4-VP16 UAS-luciferase, luminescence, 20 h;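 note: Gal4-VP16 expression switched on by copper sulfate through the metallothionein promoter; nearly all actives have a fitted effect of over 50% in size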
RORg inh: inhibitors of mouse ROR gamma transcriptional activity; Potency, µM (top dose mostly 53.6 µM), for inactives: at the highest dose activity change, negative = inhibition, hits mostly inhibitors; 310,000 compounds, 5.4% hits; Drosophila S2 Gal4-RORgamma UAS-luciferase reporter, 20 h; AID 2551; note: nearly all actives have a fitted effect of over 60% in size
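Schneider cells (Drosophila), stable Gal4 DBD–ROR gamma + UAS-luc; 1 hr cmpd preincubation; Cu2+ induction 700 uM final; 20 hr ambient; luminescence.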
An asterisk follows results filed as active; [ ] = remark or other dose. Calls come from the whole dose curve; as a rule, active = well fitted curve in the direction sought with a large enough effect; inconclusive = small, poorly fitted or top-dose-only effect, or another doubt; inactive = no such curve, though single readings can be large; an effect the other way counts as inactive or inconclusive. % is set by controls: 0 for no effect and ±100 for the full control effect; potency is the fitted concentration of half-maximal effect.

How did Cc1onc(C(=O)Nc2cccc(C(F)(F)F)c2)c1[N+](=O)[O-] do in these assays?
TDP1 block: 4%; DT40 TDP1 no CPT: inconclusive; TDP1 cell CPT: inconclusive; Gal4-VP16 FLuc: inconclusive; RORg inh: 8%

How did COc1ccc(/C=C2\SC(=O)N(CCNC(=O)C3CCN(S(=O)(=O)c4cccs4)CC3)C2=O)cc1 do in these assays?
TDP1 block: 4%; DT40 TDP1 no CPT: -27%; TDP1 cell CPT: inconclusive; Gal4-VP16 FLuc: -13%; RORg inh: 41%

Results for Cc1cc(-c2ccc(C)c(S(=O)(=O)NCc3ccc(OC(C)C)cc3)c2)on1 ?
TDP1 block: -3%; DT40 TDP1 no CPT: 2%; TDP1 cell CPT: -22%; Gal4-VP16 FLuc: -3%; RORg inh: 15%

Results for COC(=O)c1c(C(=O)OC)c(-c2ccc(F)cc2)n2c1CSC2 ?
DT40 TDP1 no CPT: inconclusive; TDP1 cell CPT: -15%; Gal4-VP16 FLuc: 6%; RORg inh: 8%

How did CCc1ccc(NC(=O)CSc2nnc(-c3cc4occc4n3C)n2-c2ccccc2C)cc1 do in these assays?
TDP1 block: 10%; DT40 TDP1 no CPT: inconclusive; TDP1 cell CPT: inconclusive

What do the screens show for `Cc1[nH]c2ccc(F)cc2c1CCN(Cc1cccnc1)C(=S)Nc1ccc(F)cc1`?
TDP1 block: 5%; DT40 TDP1 no CPT: -27%; TDP1 cell CPT: -17%; Gal4-VP16 FLuc: -14%; RORg inh: 1%

What do the screens show for `S=c1[nH]nc(-c2ccc(Cl)cc2)n1/N=C/c1cccs1`?
DT40 TDP1 no CPT: -23%; TDP1 cell CPT: -7%; Gal4-VP16 FLuc: -20%; RORg inh: 3.5µM*

Results for COc1cc(OC)cc(-c2c(-c3ccc(F)cc3)c3cc(Br)ccc3n2C)c1 ?
TDP1 block: 1%; DT40 TDP1 no CPT: 0%; TDP1 cell CPT: 1%

How did CCCNC(=O)CCNS(=O)(=O)c1ccc2c(c1)c(=O)n(C)c(=O)n2C do in these assays?
TDP1 block: 1%; DT40 TDP1 no CPT: -3%; TDP1 cell CPT: -18%

Results for Cc1cc(O)ccc1-c1cc(C(=O)NCc2ccc(F)cc2)[nH]n1 ?
DT40 TDP1 no CPT: -24%; TDP1 cell CPT: inconclusive

What do the screens show for `Cc1ccn2cc(-c3ccc4c(c3)NC(=O)CO4)nc2c1`?
TDP1 block: -2%; DT40 TDP1 no CPT: -24%; TDP1 cell CPT: 0%; Gal4-VP16 FLuc: -29%; RORg inh: -44%

Results for CCO/C(C)=C1\N=C(c2ccc(Cl)cc2)OC1=O ?
TDP1 block: 1%; DT40 TDP1 no CPT: -21%; TDP1 cell CPT: -9%; Gal4-VP16 FLuc: 1%; RORg inh: -4%

How did CCC(C)NC(=O)c1cnn(-c2cccc(F)c2)c1-n1cccc1 (centres undefined) do in these assays?
TDP1 block: 5%; DT40 TDP1 no CPT: 16µM*; TDP1 cell CPT: 21µM*

What do the screens show for `CCOC(=O)c1cnc2c(OC)cccc2c1N1CCN(c2ccccn2)CC1`?
TDP1 block: 5%; DT40 TDP1 no CPT: 16µM*; TDP1 cell CPT: inconclusive; Gal4-VP16 FLuc: -3%; RORg inh: 12%

Results for Cc1cc(C)cc(NC(=O)C2CCCC2)c1 ?
TDP1 block: 5%; DT40 TDP1 no CPT: -2%; TDP1 cell CPT: -17%; Gal4-VP16 FLuc: 1%; RORg inh: 2%

What do the screens show for `COc1ccc(N(CC(=O)NCc2ccccc2C)S(=O)(=O)c2ccc(C)cc2)cc1OC`?
TDP1 block: -3%[0.0935 µM]; DT40 TDP1 no CPT: inconclusive; TDP1 cell CPT: -12%; Gal4-VP16 FLuc: -2%; RORg inh: 2%

Results for COc1cccc(-n2nnnc2SCC(=O)N2CCCc3ccccc32)c1 ?
TDP1 block: 0%; DT40 TDP1 no CPT: inconclusive; TDP1 cell CPT: -28%; Gal4-VP16 FLuc: inconclusive; RORg inh: 20µM*

How did Cc1cn([C@H](C(=O)NCCCCCCCCCCC(=O)N2CCN(C(=O)OC(C)(C)C)CC2)[C@@H](C)O)nn1 do in these assays?
TDP1 block: 0%; DT40 TDP1 no CPT: 16µM*; TDP1 cell CPT: 23µM*

What do the screens show for `CCOc1ccc(N(CC)S(=O)(=O)N2CCCC(C(=O)Nc3cc(Cl)ccc3OC)C2)cc1` (centres undefined)?
TDP1 block: -3%; DT40 TDP1 no CPT: 18µM*; TDP1 cell CPT: inconclusive

How did CC(C)=CCc1c(O)cc2occ(-c3ccc4c(c3)OCO4)c(=O)c2c1O do in these assays?
TDP1 block: 11%[56.1 µM]; DT40 TDP1 no CPT: inconclusive; TDP1 cell CPT: inconclusive; Gal4-VP16 FLuc: 14µM*; RORg inh: inconclusive

How did CC1(C)Cc2ccccc2-c2n[nH]c(=S)n21 do in these assays?
TDP1 block: 2%; DT40 TDP1 no CPT: 23µM*; TDP1 cell CPT: inconclusive; Gal4-VP16 FLuc: 0.89µM*; RORg inh: 2.8µM*

What do the screens show for `Cc1ccc(Cl)cc1N1CCN(C2CCCCC2NS(=O)(=O)c2ccccc2)CC1` (centres undefined)?
TDP1 block: 0%; DT40 TDP1 no CPT: 18µM*; TDP1 cell CPT: 16µM*; Gal4-VP16 FLuc: -12%; RORg inh: -1%

How did COc1ccc(Cn2c(SCc3ccc(C(=O)NC4CCCC4)cc3)nc3cccnc32)cc1 do in these assays?
TDP1 block: 6%; DT40 TDP1 no CPT: 18µM*; TDP1 cell CPT: inconclusive

How did Cc1ccc(S(=O)(=O)N2CC=C(c3c(C)n(C)c4ccccc34)CC2)cc1 do in these assays?
TDP1 block: 6%; DT40 TDP1 no CPT: 16µM*; TDP1 cell CPT: inconclusive; Gal4-VP16 FLuc: -7%; RORg inh: inconclusive

What do the screens show for `Cc1c2cnn(-c3ccccc3)c(=O)c2c(C)n1C(C)C(=O)NCc1cccc(Br)c1` (centres undefined)?
TDP1 block: 8%; DT40 TDP1 no CPT: inconclusive; TDP1 cell CPT: inconclusive

What do the screens show for `Cc1cccc(NC(=O)CSc2nnc(CNC(=O)c3ccc(S(=O)(=O)N(C)C)cc3)n2-c2ccccc2)c1`?
TDP1 block: 0%; DT40 TDP1 no CPT: inconclusive; TDP1 cell CPT: -27%; Gal4-VP16 FLuc: -17%; RORg inh: inconclusive

How did CCOC(=O)c1c(C)[nH]c(/C(C)=N/NC(=O)c2cccnc2)c1C do in these assays?
DT40 TDP1 no CPT: inconclusive; TDP1 cell CPT: -22%

What do the screens show for `CC(C)(C)OC(=O)N1CC2(CCCCC2)CC1Cc1ccc(C(F)(F)F)cc1` (centres undefined)?
DT40 TDP1 no CPT: -19%; TDP1 cell CPT: -1%

How did COC(=O)CCCn1c(C)cc(C(=O)CCl)c1C do in these assays?
TDP1 block: -8%; DT40 TDP1 no CPT: 10µM*; TDP1 cell CPT: 6.5µM*; Gal4-VP16 FLuc: -80%; RORg inh: 8.9µM*

What do the screens show for `COC(=O)c1ccc(COn2nnc3ccccc32)cc1`?
TDP1 block: 0%; DT40 TDP1 no CPT: -5%; TDP1 cell CPT: -5%; Gal4-VP16 FLuc: -11%; RORg inh: 24%

From PubChem BioAssay
